Bioassay records: PubChem BioAssay, National Center for Advancing Translational Sciences (NCATS)
Luc counter: counter-screen: inhibitors of Kinase-Glo firefly luciferase. hit rate 0.28% among 200,000. Kinase-Glo luciferase, ATP luminescence, 8 min. Potency, µM (titrated, usually from 38.3 µM), for inactives: top-dose activity change, negative = inhibition, usual class: inhibitors; note: nearly all actives have a fitted effect of over 60% in size
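Kinase-Glo luciferase light output from ATP and luciferin was measured with 10 uM ATP, within the enzyme's linear range. Buffer: 50 mM imidazole pH 7.2, 50 mM KCl, 7 mM MgCl2, 0.01% Tween 20, 0.05% BSA; luminescence read after 8 min at ambient temperature.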
RORgamma inh: blocks mouse ROR gamma transcriptional activity | Potency, µM (highest dose often 53.6 µM), without a hit: top-dose activity change, negative = inhibition, actives largely listed as inhibitors | P51450 | hit rate 5.4% among 310,000 | Drosophila S2 Gal4-RORgamma UAS-luciferase reporter, 20 h; note: nearly all actives have a fitted effect of over 60% in size
Target sequence (P51450 whole entry, looked up, the tested form may be a part): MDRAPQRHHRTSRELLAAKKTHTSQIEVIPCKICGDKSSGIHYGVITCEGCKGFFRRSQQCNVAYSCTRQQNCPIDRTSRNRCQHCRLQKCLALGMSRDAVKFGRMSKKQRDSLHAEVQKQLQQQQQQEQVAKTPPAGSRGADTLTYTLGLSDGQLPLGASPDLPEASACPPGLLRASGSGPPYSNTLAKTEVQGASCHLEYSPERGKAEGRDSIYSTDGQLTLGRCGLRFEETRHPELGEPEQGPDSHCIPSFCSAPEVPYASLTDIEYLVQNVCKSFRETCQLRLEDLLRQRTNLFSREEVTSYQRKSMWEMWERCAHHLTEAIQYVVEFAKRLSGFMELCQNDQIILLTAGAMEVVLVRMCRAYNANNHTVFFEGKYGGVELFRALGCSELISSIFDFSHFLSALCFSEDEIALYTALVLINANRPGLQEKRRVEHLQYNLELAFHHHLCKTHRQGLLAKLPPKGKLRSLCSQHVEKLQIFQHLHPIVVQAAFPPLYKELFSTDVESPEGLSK
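Stably transfected Drosophila Schneider cells are the test system, with ROR gamma fused to Gal4 and luciferase under UAS control; luminescence is read after 20 hr of 700 uM copper sulfate induction at ambient temperature.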
Gal4-VP16 FLuc: Gal4-VP16 reporter inhibition counter-screen; Drosophila S2 Gal4-VP16 UAS-luciferase, luminescence, 20 h; AID 2546; hit rate 3.5% among 310,000; Potency, µM (doses to about 53.6 µM), for inactives: top-dose activity, negative = inhibition, most hits filed as inhibitors;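 note: Gal4-VP16 expression switched on by copper sulfate through the metallothionein promoter; nearly all actives have a fitted effect of over 50% in size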
* hit, by the source's call; ? = inconclusive; . = no result shown; [ ] = remark or other dose. Shown are actives, neighbours in structure and some others; about 6.2% of the full set was active somewhere. Calls come from the whole dose curve; as a rule, active = well fitted curve in the direction sought with a large enough effect; inconclusive = small, poorly fitted or top-dose-only effect, or another doubt; inactive = no such curve, though single readings can be large; an effect the other way counts as inactive or inconclusive. % is set by controls: 0 for no effect and ±100 for the full control effect; potency is the fitted concentration of half-maximal effect.

SMILES | Luc counter | RORgamma inh | Gal4-VP16 FLuc
COc1ccc(-c2nc3ccccc3c(=O)n2NC(=S)N(C)C)cc1 | 2% | 30% | 1%
COc1ccc(/C=N\NC(=O)c2ccccc2F)cc1COc1ccc(F)cc1F | . | 16µM* | 20µM*
COCCn1c(C)cc(C(=O)COC(=O)C23CC4CC(CC(O)(C4)C2)C3)c1C | 10% | ? | ?
Cc1ccc(CNC(=O)c2ccc3nc4[nH]c5ccccc5c4nc3c2)cc1 | 6% | ? | 7.1µM*
CCc1ccc(NC(=S)NC2CC3CCCC(C2)N3Cc2ccccc2)cc1 (stereo unspecified) | 3% | 7.1µM* | 4.5µM*
C[C@H](O)Cn1cnc2c1c(=O)n(C)c(=O)n2C | -3%[17.1 µM] | 8%[2.98 µM] | -13%[17 µM]
CCc1ccc(-c2cc(-c3n[nH]c(=S)n3CC)c3ccccc3n2)cc1 | -8% | 2µM* | -23%
CN(Cc1ccccc1)C(=O)c1ccco1 | -1% | 7% | -9%
CC(C)C(=O)NC(C)C(c1cccs1)N1CCOCC1 (stereo unspecified) | 2% | 22% | -6%
COc1cc(Br)cc(/C=N/NC(=O)Cc2ccc(C(F)(F)F)cc2[N+](=O)[O-])c1O | 2% | 0.14µM* | 0.35µM*
CCn1cc(Cl)c(C(=O)Nc2ccc(OC)c(OC)c2)n1 | -5% | ? | 5%[10 µM]
O=C(N/N=C/c1ccc(O)c(O)c1)c1cccc(S(=O)(=O)N2CCCCC2)c1 | -1% | -5% | -5%
CCOc1ccc(-c2nc(CSCC(=O)NC3CC3)c(C)o2)cc1 | . | 8.9µM* | ?
COCCCNC(=S)NCCNc1nc2c(C)c(C)ccc2cc1C#N | -1% | 18µM* | ?
C/C(=N/NC(=O)c1ccccn1)c1ccc(O)cc1 | . | -8% | -3%
Cc1nc([N+](=O)[O-])c(N2CCN(Cc3ccccc3)CC2)n1Cc1ccccc1 | 1% | -5% | 6%
COc1cccc(C(=O)Nc2nnc(Cc3ccc(OC)c(OC)c3)s2)c1 | . | -22% | -5%
CSc1cccc(NC(=S)NC(=O)CCc2ccccc2)c1 | . | 3.2µM* | 8.9µM*
CCCn1nnc(NC(=O)c2ccc(Br)cc2)n1 | 4% | 0% | -11%
COc1ccc(/C=C/c2cc(-c3ccc(C)cc3)o[n+]2C)cc1 | 0% | ? | 13µM*
COc1ccc(NC(=O)Cc2coc3ccc4ccccc4c23)cc1S(=O)(=O)N1CCOCC1 | 1% | 13%[10 µM] | -7%
O=C(CN(CC1CCCO1)C(=O)CNS(=O)(=O)c1ccccc1)NCc1ccc(F)cc1 (stereo unspecified) | . | -3% | -4%
CCOc1ccc(C(=O)C(CN2CCOCC2)c2ccccc2)cc1 (stereo unspecified) | 3% | ? | ?
Cc1csc(NC(=O)C2CCN(S(=O)(=O)c3cccs3)CC2)n1 | -1% | ? | -6%
Cc1cc(S(=O)(=O)Nc2ccc(C(=O)N3CCN(C(=O)c4ccco4)CC3)cc2)ccc1F | -2% | 29% | ?
SMILES | Luc counter | RORgamma inh | Gal4-VP16 FLuc
O=C(/C=C/c1ccc(N2CCCCC2)c([N+](=O)[O-])c1)c1ccc(O)cc1 | -2% | 11µM* | ?
CC(C)(C)C1CCC(=NNc2nc3ccccc3[nH]2)CC1 (stereo unspecified) | -20% | 18µM* | 7%
CN(Cc1ccccc1)C(=O)c1[nH]cnc1C(=O)N[C@@H](Cc1ccccc1)C(=O)OCc1ccccc1 | . | 10µM* | 10µM*
Cc1n[nH]c(=S)n(/N=C/c2ccccn2)c1=O | . | -8% | -7%
O=C(/C=C/Nc1ccccc1O)c1ccco1 | . | ? | 2%
COc1cccc(C2C(C#N)=C(N)SC(c3ccccc3)C2[N+](=O)[O-])c1 (stereo unspecified) | 4% | -10% | -35%
CCC(=O)O[C@H](CC(=O)O)C[N+](C)(C)C | 2% | -1% | -3%
O=C(Cn1ccc([N+](=O)[O-])n1)NCc1nc2ccccc2[nH]1 | 3% | -9% | 25%
CCOc1ccc(S(=O)(=O)N2CCCC(C(=O)NCc3ccncc3)C2)cc1C (stereo unspecified) | . | 16% | -5%
Cc1cc(C=C2C(=O)CCCC2=O)c(C)n1-c1ccccc1 | 0% | 8.9µM* | -4%
CC(NC(=O)c1ccc2c(c1)OCO2)C1CCCO1 (stereo unspecified) | -6% | 30% | 4%
Cc1ccccc1NC(=S)NCCC(c1ccccc1)c1ccccc1 | 3% | 5µM* | 13µM*
O=C(/C=C/c1ccc(F)cc1)Nc1nc2ccccc2[nH]1 | 0% | ? | ?
C=CCN1C(=O)C(Cc2ccc(F)cc2)S/C1=N/N=C/c1ccco1 (stereo unspecified) | 0% | -16% | -5%
Cc1ccccc1C1CC(=O)Oc2ccc(O)cc21 (stereo unspecified) | 2%[39.9 µM] | -12%[96.6 µM] | -4%[96.6 µM]
C/C(=C\C(=O)c1ccc(Br)cc1)NCc1ccc(C)cc1 | -4% | ? | 5%
O=C(N/N=C/c1ccc(Cl)cc1Cl)C(=O)NC1CC1 | 4% | 9% | -10%
Clc1ccccc1C1=CC(c2ccco2)n2nnnc2N1 (stereo unspecified) | . | -7% | -15%
CCOc1cc(C2C3=C(CC(C)(C)CC3=O)N(C)C3=C2C(=O)CC(C)(C)C3)ccc1O | . | 13% | -14%
COc1ccc(OC)c(NC(=S)N2CCC(C(O)(c3ccccc3)c3ccccc3)CC2)c1 | 1% | 16µM* | ?
COc1ccc(/C=C/C(=O)c2ccc3c(c2)OCO3)c(OC)c1 | ? | -14% | -6%
Cc1ncc(CO)c(/C=N/Nc2ccc(C(F)(F)F)cn2)c1O | . | ? | 16µM*
COC(=O)c1sc(NC(=O)c2ccc(C)o2)nc1C | 6.3µM* | ? | -18%
CCOC(=O)c1ccc(NC(=S)N2CCCC(C)C2)cc1 (stereo unspecified) | 2% | 13µM* | ?
CCC(C)[C@H](NC(=O)NCc1ccc(F)cc1)C(=O)O (stereo partly specified) | . | -10% | 0%
SMILES | Luc counter | RORgamma inh | Gal4-VP16 FLuc
Cc1ccc(NS(=O)(=O)c2c(C(=O)N3CCOCC3)c(C)n(C)c2C)cc1C | . | -21% | -4%
Cc1ccc2nc(NC(=O)c3ccc(Br)o3)sc2c1 | . | ? | -16%
CC(NC(=S)NCCc1ccccc1)C(c1cccs1)N1CCN(Cc2ccccc2)CC1 (stereo unspecified) | 1% | 5µM* | ?
O=C(NCc1nnc(SCc2ccc(C(F)(F)F)cc2)n1-c1ccccc1)C12CC3CC(CC(C3)C1)C2 | 4% | 14µM* | ?
COc1ccc(-c2noc(CCC(=O)Nc3cccnc3)n2)cc1 | . | ? | -11%
CC(=O)Nc1ccc(N(C(=O)Cc2cccs2)C(C(=O)NC2CCCC2)c2ccncc2)cc1 (stereo unspecified) | . | -1% | -7%
COc1cccc(CNc2nc3ccccc3n2CCN2CCCCC2)c1OC | 1% | 19% | -15%
Cc1ccc(NC(=O)c2ccccn2)c(Br)c1 | . | -17% | -34%
N/C(=N\OC(=O)c1cccc2ccccc12)c1ccncc1 | . | -17% | -8%
COc1ccc(Cl)cc1NC(=O)C(C)Sc1n[nH]c(N)n1 (stereo unspecified) | . | 7% | -4%
C=CCn1c(NCc2ccccc2OC)nc2ccccc21 | . | ? | -9%
CC(=O)n1cc(/C=N/NC(N)=S)c2ccccc21 | 7% | 4.5µM* | ?
CCCN1CNC(=S)N(c2ccccc2C)C1 | 0% | 11µM* | ?
S=c1[nH]c(-c2ccccc2)cn1/N=C/c1ccncc1 | . | 6.3µM* | -14%
